# Laboratory results from the OligoGym collection.
# Biological target: AP3B1
# Assay: pooled miR-30 sensor sort-seq; sequence = guide strand
# Details: shRNA
# Further: reference of the scale not given here.
row,Sequence,sensor-assay potency score (higher = more potent)
1,TTCTTCAGCATATCGAACCAGG,-0.815
2,TAGATCTTCATTCTTCTTCAAA,-0.874
3,TTGCTTTAGATCTTCATTCTTC,0.267
4,TTATGAATCAGATCTATTCTGT,0.754
5,TAAACATATACCAACTTCTTGA,-0.605
6,TTTCTTTGAATTGACATAGTTG,-0.577
7,TAAACCTTCAAGATCAGCCATC,-0.757
8,TTCTTTATAACAACCACACTTT,0.0495
9,TACATTCGGAACAATAAGCTGC,0.383
10,TACTTCTACATTTCGAACTGAT,0.236
11,TAGAAGTGAAACATCTTTGGTA,0.763
